The list is not random: actives were taken first. Their share in the collection is about 2.4%.
POLB inh = inhibitors of human DNA polymerase beta; Pol beta primer extension/strand displacement, fluorescence kinetic; Potency, µM (highest dose often 114 µM), without a hit: at the top dose activity change, negative = inhibition, usual class: inhibitors; AID 485314; 1.3% of 340,000 active; P06746; further: on the % scale 0 is the no-effect control and ±100 the full control effect
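Curves were derived by four-parameter Hill fits of normalized qHTS data. The kinetic fluorescent primer-extension read was taken at 0 and 10 min after 50 nM substrate, following a 15 min room-temperature preincubation of 10 nM enzyme with compounds.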
FEN1 inh = inhibitors of human flap endonuclease 1; AID 588795; Potency, µM (doses to about 114 µM), inactives show at the highest dose activity change, negative = inhibition, most hits filed as inhibitors; P39748; 0.35% of 390,000 active; Recombinant FEN1 flap cleavage, fluorescence, 15 min; further: on the % scale 0 is the no-effect control and ±100 the full control effect; nearly all actives have a fitted effect of over 65% in size
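Potency values derive from four-parameter Hill fits of normalized qHTS data. The reaction used 10 nM FEN1 preincubated 15 min at room temperature with compound, then 50 nM DNA substrate, read at 0 and 15 min.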
POLK inh = blocks human DNA polymerase kappa activity; purified Pol kappa, fluorescent DNA synthesis assay, 10 min; Potency, µM (top dose mostly 107 µM), without a hit: top-dose activity, negative = inhibition, actives largely listed as inhibitors; 0.53% of 400,000 active; AID 588579; further: on the % scale 0 is the no-effect control and ±100 the full control effect
Target sequence (Q9UBT6 whole entry, looked up): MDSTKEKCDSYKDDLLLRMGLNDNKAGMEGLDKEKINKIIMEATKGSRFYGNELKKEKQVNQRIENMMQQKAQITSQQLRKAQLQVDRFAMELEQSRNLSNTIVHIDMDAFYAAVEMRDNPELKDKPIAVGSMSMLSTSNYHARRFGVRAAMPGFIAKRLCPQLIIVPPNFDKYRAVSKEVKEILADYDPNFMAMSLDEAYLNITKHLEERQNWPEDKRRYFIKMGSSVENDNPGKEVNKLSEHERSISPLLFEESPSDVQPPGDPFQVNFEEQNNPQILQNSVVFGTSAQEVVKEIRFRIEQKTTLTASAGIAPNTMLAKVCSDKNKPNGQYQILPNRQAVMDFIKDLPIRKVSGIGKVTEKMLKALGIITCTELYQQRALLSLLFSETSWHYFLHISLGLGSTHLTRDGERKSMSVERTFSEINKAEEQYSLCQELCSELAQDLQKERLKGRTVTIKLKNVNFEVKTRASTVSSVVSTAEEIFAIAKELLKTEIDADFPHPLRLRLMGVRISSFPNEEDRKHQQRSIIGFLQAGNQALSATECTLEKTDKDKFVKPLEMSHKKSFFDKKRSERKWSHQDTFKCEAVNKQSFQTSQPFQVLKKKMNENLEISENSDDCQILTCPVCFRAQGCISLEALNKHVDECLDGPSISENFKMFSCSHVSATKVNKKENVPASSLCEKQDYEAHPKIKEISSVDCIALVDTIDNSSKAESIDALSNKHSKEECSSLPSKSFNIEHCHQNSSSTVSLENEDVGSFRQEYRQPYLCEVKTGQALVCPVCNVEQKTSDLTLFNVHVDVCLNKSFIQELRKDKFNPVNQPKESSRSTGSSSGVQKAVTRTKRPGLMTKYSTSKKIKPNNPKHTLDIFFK
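50 nM final substrate added after 15 min RT preincubation of 10 nM Pol kappa with compound; fluorescence read at 0 and 10 min.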
POLI inh = inhibitors of human DNA polymerase iota; Pol iota fluorescent replication assay, 10 min; Potency, µM (highest dose often 115 µM), for the others: top-dose activity, negative = inhibition, actives largely listed as inhibitors; 1% of 390,000 active; AID 588590
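Pol iota at 10 nM preincubated 15 min with compounds at room temperature; reaction started with fluorescent substrate, 50 nM final. Fluorescence read kinetically at 0 and 10 min; buffer-only wells as negative control.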
Pol eta inh = inhibitors of human DNA polymerase eta | AID 588591 | 1.2% of 390,000 active | recombinant Pol eta, fluorescent DNA replication assay | Potency, µM (series often up to 114 µM), for the others: at the highest dose activity change, negative = inhibition, usual class: inhibitors; further: on the % scale 0 is the no-effect control and ±100 the full control effect
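Pol eta (10 nM) was preincubated with compounds for 15 min at room temperature, after which fluorescent replication substrate (50 nM final) was added to start the reaction. Fluorescence was read kinetically at 0 and 10 min.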
TDP1 inh = TDP1 (human) enzyme inhibition; Q9NUW8; recombinant TDP1, AlphaScreen DNA substrate cleavage; Potency, µM (top dose mostly 130 µM), for inactives: top-dose activity change, negative = inhibition, usual class: inhibitors; 0.28% of 350,000 active; AID 485290; further: on the % scale 0 is the no-effect control and ±100 the full control effect; nearly all actives have a fitted effect of over 40% in size
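Recombinant human Tdp1 (E. coli-expressed, 1 nM final) preincubated with compounds 15 min at room temperature, then 5'-biotin/3'-phosphotyrosine-FITC DNA substrate (15 nM final) added for 5 min. AlphaScreen beads (10 ug/ml final) added 10 min; cleavage lowers signal.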
An asterisk follows results filed as active; ? = inconclusive; . = no result given; ! = not active in a repeat; [ ] = remark or other dose. The call rests on the fitted dose curve; in most records, active means well fitted curve in the direction sought with a large enough effect; inconclusive means small, poorly fitted or top-dose-only effect, or another doubt; inactive means no such curve, though single readings can be large; an effect the other way counts as inactive or inconclusive. Potency means the concentration at half of the fitted maximal effect.

SMILES	POLB inh	FEN1 inh	POLK inh	POLI inh	Pol eta inh	TDP1 inh
CO/N=C\[C@@H](OC)[C@H](C)/C=C\CC(=O)OC	.	.	.	.	.	7%[21 µM]
Cc1nc(NCc2ccccn2)c2c3c(sc2n1)CCCC3	-9%	-20%	-17%	35%	-19%	3%
CC/C=C\C/C=C\C/C=C\CCCCCCCCCCCC(=O)O	.	.	-1%[19.4 µM]	.	.	9%
NS(=O)(=O)c1cccc(NC(=O)c2ccc3nc[nH]c3c2)c1	50µM*	1%	?	?	79µM*	.
Cc1cc(NC(=O)c2ccc(S(=O)(=O)N3CCOCC3)cc2)no1	20%	0%	-11%	24%	9%	-8%
Cn1c(=O)c2nc3ccc(NC(=O)C(F)(F)F)cc3nc2n(C)c1=O	2%	8%	-4%	41%	-10%	5%
O=C(N/N=C/c1ccc[nH]1)c1ccc(COc2cccc3cccnc23)cc1	1%	-6%	3%	73%	-22%	0%
COc1ccc(NC(=O)COc2ccc(/C=C/c3cccc[n+]3C)cc2OC)cc1	11µM*	11%	?	45µM*	-14%	.
Cc1[nH]c2ccccc2c1C(=O)COc1ccccc1	-12%	-6%	-4%	12%	-6%	0%
CC(C)CC(C(=O)Nc1oc(-c2ccco2)c(-c2ccco2)c1C#N)N1C(=O)c2ccccc2C1=O (stereo not given)	32µM*	0%	?	?	20µM*	8%
COc1ccc(/C=C2\SC(=S)N(CCC(=O)NCCCn3ccnc3)C2=O)cc1	-1%	-3%	11%	-6%	-16%	7%
O=C(C=Cc1ccccc1)CC(c1ccccc1)N1CCOCC1 (stereo not given)	.	-18%	-9%	20µM*	?	.
C=CCSC1=C(C#N)C(c2ccccc2Cl)C(C(=O)c2cccs2)C(O)(C(F)(F)F)N1 (stereo not given)	-18%	12%	-6%	?	-17%	-5%
CCCCN(C(=O)Cn1ncc(Cl)c(Cl)c1=O)c1c(N)n(CC(C)C)c(=O)[nH]c1=O	22µM*	-20%	71µM*	16µM*	28µM*	3%
COc1cccc(/C=C2\Oc3cc(OCC(=O)N4CCC[C@H]4C(=O)O)ccc3C2=O)c1	-2%	?	-4%	1%	45µM*	.
O=C(NCCc1c[nH]c2ccccc12)OCCSS(=O)(=O)O	5%	-1%	-19%	25µM*	-7%	1%
COCCCNc1oc(-c2ccc(COc3ccccc3C)o2)nc1C#N	2%	-13%	-12%	3%	-9%	9%
O=c1oc2ccccc2c2c1C1O[C@](c3ccsc3)(Cc3c1ccc1ccccc31)O2	13µM*	.	.	.	.	.
Cc1ccc(C)c(NC(=O)C2CCN(c3nn4c(=O)cc(C)nc4s3)CC2)c1	4%	18%	2%	87%	-19%	0%
CCOc1ccc(C(=O)N(Cc2nc(-c3cccc(C)c3)no2)C(C)C)cc1	24%	3%	-7%	26%	-17%	2%
CCc1ccc(NC(=O)Cn2ccn(-c3ccc(OC)cc3)c(=O)c2=O)cc1	32µM*	0%	-11%	11%	-6%	0%
C=CCNC(=O)[C@@H]1CSC2c3ccc(OC)c(OC)c3C(=O)N21 (stereo not given in full)	-17%	-5%	-6%	40µM*	?	.
CC1(C)CC[C@]2(C(=O)O)CC[C@]3(C)C(=CC[C@@H]4[C@@]5(C)CC[C@H](O)C(C)(C)[C@@H]5CC[C@]43C)[C@@H]2C1	0%	13%	-5%	1%	-7%	-1%
C(=C\c1cnc2ccccc2n1)/c1ccc2c(c1)OCO2	.	4%	6%	20%	.	.
O=C(O)c1ccc2[nH]c3c(c2c1)CSCC3	?	7%	?	-18%	8.9µM*	20µM*
SMILES	POLB inh	FEN1 inh	POLK inh	POLI inh	Pol eta inh	TDP1 inh
Cc1cc(NC(=O)CN(C)S(=O)(=O)c2ccc3c(c2)CCC(=O)N3)ccc1Br	-1%	-1%	-14%	7%	-6%	2%
Cc1ccc(C(NC(=O)Cc2cccs2)C(=O)Nc2ccc(C(C)C)cc2)cc1 (stereo not given)	-9%	-2%	-12%	-26%	-7%	9%
CC1CCc2c(sc(NC(=O)c3cc4nc(-c5ccc(Cl)cc5)cc(C(F)(F)F)n4n3)c2C#N)C1 (stereo not given)	3%	17%	8%	15%	-14%	5%
CC(C)(C)n1ncc2c(=O)n(Cc3ccc(SC(F)(F)F)cc3)cnc21	.	0%	10%	13%	.	.
COc1cccc(-c2nccc(NC3CCNCC3)n2)c1	.	.	-1%[60.1 µM]	.	.	20µM*
O=C1NNC(c2ccccc2)=N/C1=C\c1ccco1	10µM*	-3%	-41%	?	?	9%
C=CCn1c(SCC(=O)c2ccc(CNC(C)=O)o2)nc2ccccc2c1=O	?	-12%	?	16µM*	?	-7%
COc1ccc(N(C(=O)c2ccc(C)cc2)S(=O)(=O)c2ccc(Cl)cc2)cc1	?	-1%	1%	16%	-18%	2%[2.28 µM]
CCOC(=O)c1c(NC(=O)c2ccc(S(=O)(=O)N(CC(C)C)CC(C)C)cc2)sc2c1CCN(CC)C2	0%	-2%	-6%[60.1 µM]	23%	-13%	3%
Cc1cccc(C(=O)NN2S(=O)(=O)c3ccccc3S2(=O)=O)c1	-2%	0%	7%	23%	-14%	6%
CC(=O)C(C(C)=O)C1(O)C(=O)c2ccccc2C1=O	?	-4%	-2%	3.2µM*	89µM*	1%
C#CCOCCOCCOCCNc1nc(N2CCN(C(=O)CCCCCCCCCCNC(=O)Cn3cc(CCCCCN)nn3)CC2)nc(N2CCN(C(=O)CCCCCCCCCCNC(=O)Cn3cc(C[C@@H](C)O)nn3)CC2)n1	.	79µM*	6%	-18%	?	14%
O=C(c1ccccc1)c1ccc2nc(N3CCN(C(=O)c4ccco4)CC3)c3nncn3c2c1	12%	-4%	2%	79µM*	-27%	6%
CCc1ccc(N2CCn3c2nc2c3c(=O)n(CCCc3ccccc3)c(=O)n2C)cc1	-7%	-3%	1%	5%	-8%	-5%
COc1cc(/C=C/c2nc3ccccc3s2)cc(OC)c1O	22µM*	?	-17%	152%	?	-2%
Cc1ccc(C(=O)OCC(=O)Nc2c(Cl)cc(S(N)(=O)=O)cc2Cl)o1	?	-12%	?	71µM*	4%	-11%
C=CC1=C(C(=O)O)N2C(=O)[C@@H](NC(=O)/C(=N\OCC(=O)O)c3csc(N)n3)[C@@H]2SC1	.	.	-12%[19.4 µM]	.	.	14µM*
CC1=C(C#N)C(=O)N(C2CCS(=O)(=O)C2)C(=O)/C1=C\c1ccc(C)o1 (stereo not given)	13µM*	.	.	.	.	-10%
COc1ccc2c(COC(=O)c3ccc(C)c(S(=O)(=O)N4CCOCC4)c3)cc(=O)oc2c1	.	-1%	-8%	?	14µM*	.

Bioassay records from PubChem.
